Common to all, as to parameters: scale not given: direction of the effect not stated beside the values
Assay [1] addresses Protein translocase subunit SecA (Escherichia coli (strain K12)) (UniProt P10408). The experiment in a line: Assay to Identify E. coli SecA ATPase Inhibitors. The class given is functional. As to conditions: 30 µM.
Assay [2] addresses T1, Ubiquitin-activating enzyme e1, putative (Leishmania donovani (strain BPK282A1)) (UniProt E9BSI1).
T1 sequence (whole entry): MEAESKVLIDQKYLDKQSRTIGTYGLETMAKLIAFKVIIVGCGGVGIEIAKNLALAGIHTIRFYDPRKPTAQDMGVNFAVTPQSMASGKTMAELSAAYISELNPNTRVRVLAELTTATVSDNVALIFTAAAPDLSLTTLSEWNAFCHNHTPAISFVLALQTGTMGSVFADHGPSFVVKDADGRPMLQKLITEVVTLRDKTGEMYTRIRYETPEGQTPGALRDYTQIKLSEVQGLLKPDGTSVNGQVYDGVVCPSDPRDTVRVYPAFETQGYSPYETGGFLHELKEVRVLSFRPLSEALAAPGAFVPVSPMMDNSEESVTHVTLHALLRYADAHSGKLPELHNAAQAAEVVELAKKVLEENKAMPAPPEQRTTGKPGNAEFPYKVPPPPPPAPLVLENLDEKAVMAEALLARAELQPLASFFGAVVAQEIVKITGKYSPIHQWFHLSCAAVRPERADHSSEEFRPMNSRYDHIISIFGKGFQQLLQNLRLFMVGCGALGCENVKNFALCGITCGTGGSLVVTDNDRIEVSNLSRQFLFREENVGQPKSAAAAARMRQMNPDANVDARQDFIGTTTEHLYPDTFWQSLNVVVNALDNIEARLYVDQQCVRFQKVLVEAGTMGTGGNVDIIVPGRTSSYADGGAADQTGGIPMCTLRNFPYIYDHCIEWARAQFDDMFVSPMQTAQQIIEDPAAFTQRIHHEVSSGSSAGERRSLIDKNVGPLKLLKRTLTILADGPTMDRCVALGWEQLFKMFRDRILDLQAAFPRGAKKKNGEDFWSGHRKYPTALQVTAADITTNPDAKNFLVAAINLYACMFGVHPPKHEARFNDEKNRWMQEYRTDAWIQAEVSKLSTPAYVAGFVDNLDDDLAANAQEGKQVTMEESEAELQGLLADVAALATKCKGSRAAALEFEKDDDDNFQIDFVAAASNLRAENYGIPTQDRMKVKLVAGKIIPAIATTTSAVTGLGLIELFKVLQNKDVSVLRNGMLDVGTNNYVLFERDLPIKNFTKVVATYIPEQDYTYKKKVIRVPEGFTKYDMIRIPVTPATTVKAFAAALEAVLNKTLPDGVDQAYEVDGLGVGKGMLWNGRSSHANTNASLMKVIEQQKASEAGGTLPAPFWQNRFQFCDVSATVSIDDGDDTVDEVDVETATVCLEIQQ
The experiment in a line: Leishmania donovani Ubiquitin Activating Enzyme (LdE1). The class given is functional. As to conditions: 30 µM.

Assay [3] concerns the target AMP-activated protein kinase, AMPK (Homo sapiens) (UniProt P54646+O43741+P54619+Q9UGJ0+Q9Y478+Q13131+Q9UGI9). The experiment in a line: AMP-dependent Kinase enzyme assay. An in vitro enzyme assay that detects ADP turnover that is directly proportional to AMPK activity. This uses naive AMPK that is activated during the assay with MK-8722. The class given is functional. As to conditions: 30 µM.

The target in assay [4] is Sialic acid-binding Ig-like lectin 9 (Homo sapiens) (UniProt Q9Y336). The experiment in a line: Hs-Siglec9 ALPHAscreen SOP 20170721. As to conditions: 10 µM.
The subject of a further assay is Trypanosoma cruzi. The experiment in a line: Trypanosoma cruzi phosphomannomutase and mannose-1-phosphate guanylyltransferase assay. It counts as functional. As to conditions: 10 µM.
For assay [5], the target named is T2, Arginase-2, mitochondrial (Homo sapiens) (UniProt P78540).
T2 sequence (whole entry): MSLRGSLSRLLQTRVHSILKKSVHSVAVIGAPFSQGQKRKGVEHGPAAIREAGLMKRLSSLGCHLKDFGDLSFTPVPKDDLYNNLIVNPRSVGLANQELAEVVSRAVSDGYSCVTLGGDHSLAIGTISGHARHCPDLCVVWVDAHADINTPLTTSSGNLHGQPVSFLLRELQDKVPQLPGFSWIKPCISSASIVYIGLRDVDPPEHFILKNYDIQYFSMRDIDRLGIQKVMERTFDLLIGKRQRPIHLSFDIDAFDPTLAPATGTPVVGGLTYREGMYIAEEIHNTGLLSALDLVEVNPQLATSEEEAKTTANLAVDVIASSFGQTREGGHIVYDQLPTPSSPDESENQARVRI
The experiment in a line: in vitro enzyme assay to detect the production of urea directly proportional to the activity of Arginase II. Also: in the data most compounds retested in dose-response had high values. It counts as functional. As to conditions: 33.3 µM.

In assay [6] the target is T3, Proteasome subunit beta (Trypanosoma cruzi) (UniProt O96673).
T3 sequence (whole entry): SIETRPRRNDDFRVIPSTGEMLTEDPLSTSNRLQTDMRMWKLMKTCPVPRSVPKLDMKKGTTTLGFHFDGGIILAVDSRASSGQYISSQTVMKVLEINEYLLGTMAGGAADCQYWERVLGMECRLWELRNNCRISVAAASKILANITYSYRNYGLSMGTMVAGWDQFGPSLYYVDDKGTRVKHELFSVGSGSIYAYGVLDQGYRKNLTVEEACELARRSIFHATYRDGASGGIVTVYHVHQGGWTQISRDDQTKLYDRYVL
The experiment in a line: Trypanosoma cruzi proteasome chymotrypsin-like activity (TcProtChymo) assay. Also: in the data most compounds retested in dose-response had high values. As to conditions: 9.37 µM. It counts as functional.

For another assay, the species on record is Homo sapiens. The experiment in a line: To identify inhibition of the IFN signalling (Jak-Stat) pathway via expression of an eGFP reporter gene under the control of an IFN-stimulated response element (ISRE) containing MxA promoter. As to conditions: 30 µM. The class given is functional.
The target in assay [7] is T4, Tyrosyl-tRNA synthetase, putative (Trypanosoma cruzi (strain CL Brener)) (UniProt Q4DSP6).
T4 sequence (whole entry): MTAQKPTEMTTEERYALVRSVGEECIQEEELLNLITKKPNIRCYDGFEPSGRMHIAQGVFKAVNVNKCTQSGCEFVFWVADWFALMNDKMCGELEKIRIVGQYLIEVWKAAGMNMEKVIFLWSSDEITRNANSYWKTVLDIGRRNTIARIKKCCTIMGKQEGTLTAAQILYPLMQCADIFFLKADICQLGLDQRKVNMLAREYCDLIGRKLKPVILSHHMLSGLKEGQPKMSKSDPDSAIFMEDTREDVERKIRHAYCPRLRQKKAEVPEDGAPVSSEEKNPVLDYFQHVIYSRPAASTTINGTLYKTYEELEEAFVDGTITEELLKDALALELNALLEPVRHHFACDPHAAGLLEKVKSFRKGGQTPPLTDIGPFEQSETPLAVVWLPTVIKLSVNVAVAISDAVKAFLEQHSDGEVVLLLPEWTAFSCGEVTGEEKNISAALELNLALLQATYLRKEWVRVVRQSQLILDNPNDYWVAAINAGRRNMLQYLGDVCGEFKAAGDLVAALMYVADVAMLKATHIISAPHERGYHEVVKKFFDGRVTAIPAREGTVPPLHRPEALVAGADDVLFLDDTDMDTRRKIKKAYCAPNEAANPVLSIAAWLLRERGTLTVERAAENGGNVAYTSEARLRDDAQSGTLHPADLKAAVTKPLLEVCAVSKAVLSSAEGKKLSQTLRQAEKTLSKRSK
The experiment in a line: Trypanosoma cruzi tyrosyl tRNA synthetase (TcYRS) _High Tyrosine SOP. Also: in the data most compounds retested in dose-response had high values. The class given is functional. As to conditions: 30 µM.

The target in assay [8] is T4, Tyrosyl-tRNA synthetase, putative (Trypanosoma cruzi (strain CL Brener)). The experiment in a line: Trypanosoma cruzi tyrosyl tRNA synthetase (TcYRS) SOP. The class given is functional. As to conditions: 30 µM.
The target of assay [9] is Chromo domain-containing protein 1 (Saccharomyces cerevisiae (strain ATCC 204508 / S288c) (Baker's yeast)) (UniProt P32657). The experiment in a line: ScCHD-1 Enzyme Inhibition Assay. Also: in the data most compounds retested in dose-response had high values. It counts as functional. As to conditions: 30 µM.

Structures are written as SMILES. For some of these results: Results with a measured potency or affinity are listed apart.

Sequence of Chromo domain-containing protein 1 (Saccharomyces cerevisiae (strain ATCC 204508 / S288c) (Baker's yeast)) (P32657 whole entry, the tested form may be a part): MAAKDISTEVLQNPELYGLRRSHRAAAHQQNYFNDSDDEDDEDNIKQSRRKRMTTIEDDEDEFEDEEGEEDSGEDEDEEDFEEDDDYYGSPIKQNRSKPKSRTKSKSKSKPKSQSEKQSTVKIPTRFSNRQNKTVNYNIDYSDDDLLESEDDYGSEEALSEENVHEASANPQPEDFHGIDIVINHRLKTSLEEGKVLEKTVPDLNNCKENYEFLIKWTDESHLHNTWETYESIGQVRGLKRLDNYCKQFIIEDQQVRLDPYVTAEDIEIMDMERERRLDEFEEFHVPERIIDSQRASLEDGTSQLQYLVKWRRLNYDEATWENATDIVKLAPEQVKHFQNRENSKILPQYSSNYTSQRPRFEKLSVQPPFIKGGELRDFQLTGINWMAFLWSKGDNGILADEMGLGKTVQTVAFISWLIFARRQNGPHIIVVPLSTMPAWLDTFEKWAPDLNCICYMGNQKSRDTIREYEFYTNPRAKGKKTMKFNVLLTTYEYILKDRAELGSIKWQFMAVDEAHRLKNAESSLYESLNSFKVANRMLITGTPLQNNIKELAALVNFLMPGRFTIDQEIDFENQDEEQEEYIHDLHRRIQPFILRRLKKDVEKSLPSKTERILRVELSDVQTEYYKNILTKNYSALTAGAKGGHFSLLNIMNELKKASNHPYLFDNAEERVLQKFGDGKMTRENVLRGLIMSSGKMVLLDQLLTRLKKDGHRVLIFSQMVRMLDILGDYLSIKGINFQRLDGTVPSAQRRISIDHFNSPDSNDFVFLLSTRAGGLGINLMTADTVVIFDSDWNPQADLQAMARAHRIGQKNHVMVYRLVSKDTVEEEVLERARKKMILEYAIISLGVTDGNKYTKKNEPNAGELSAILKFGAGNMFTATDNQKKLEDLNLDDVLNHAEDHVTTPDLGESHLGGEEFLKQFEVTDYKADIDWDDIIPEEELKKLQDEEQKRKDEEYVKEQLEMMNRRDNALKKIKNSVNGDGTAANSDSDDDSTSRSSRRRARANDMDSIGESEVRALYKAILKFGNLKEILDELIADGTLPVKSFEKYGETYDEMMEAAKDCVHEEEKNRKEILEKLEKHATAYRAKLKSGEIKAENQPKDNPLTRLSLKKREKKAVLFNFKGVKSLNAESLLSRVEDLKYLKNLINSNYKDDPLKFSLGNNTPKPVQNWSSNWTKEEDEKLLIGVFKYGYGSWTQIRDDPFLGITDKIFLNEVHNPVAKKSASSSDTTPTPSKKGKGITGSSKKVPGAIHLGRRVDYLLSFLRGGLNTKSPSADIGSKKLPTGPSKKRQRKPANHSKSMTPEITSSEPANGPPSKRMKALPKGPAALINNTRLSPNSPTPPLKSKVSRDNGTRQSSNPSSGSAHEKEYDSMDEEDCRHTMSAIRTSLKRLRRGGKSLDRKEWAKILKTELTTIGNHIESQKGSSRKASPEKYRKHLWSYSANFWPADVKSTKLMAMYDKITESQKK
Sequence of Protein translocase subunit SecA (Escherichia coli (strain K12)) (P10408 whole entry): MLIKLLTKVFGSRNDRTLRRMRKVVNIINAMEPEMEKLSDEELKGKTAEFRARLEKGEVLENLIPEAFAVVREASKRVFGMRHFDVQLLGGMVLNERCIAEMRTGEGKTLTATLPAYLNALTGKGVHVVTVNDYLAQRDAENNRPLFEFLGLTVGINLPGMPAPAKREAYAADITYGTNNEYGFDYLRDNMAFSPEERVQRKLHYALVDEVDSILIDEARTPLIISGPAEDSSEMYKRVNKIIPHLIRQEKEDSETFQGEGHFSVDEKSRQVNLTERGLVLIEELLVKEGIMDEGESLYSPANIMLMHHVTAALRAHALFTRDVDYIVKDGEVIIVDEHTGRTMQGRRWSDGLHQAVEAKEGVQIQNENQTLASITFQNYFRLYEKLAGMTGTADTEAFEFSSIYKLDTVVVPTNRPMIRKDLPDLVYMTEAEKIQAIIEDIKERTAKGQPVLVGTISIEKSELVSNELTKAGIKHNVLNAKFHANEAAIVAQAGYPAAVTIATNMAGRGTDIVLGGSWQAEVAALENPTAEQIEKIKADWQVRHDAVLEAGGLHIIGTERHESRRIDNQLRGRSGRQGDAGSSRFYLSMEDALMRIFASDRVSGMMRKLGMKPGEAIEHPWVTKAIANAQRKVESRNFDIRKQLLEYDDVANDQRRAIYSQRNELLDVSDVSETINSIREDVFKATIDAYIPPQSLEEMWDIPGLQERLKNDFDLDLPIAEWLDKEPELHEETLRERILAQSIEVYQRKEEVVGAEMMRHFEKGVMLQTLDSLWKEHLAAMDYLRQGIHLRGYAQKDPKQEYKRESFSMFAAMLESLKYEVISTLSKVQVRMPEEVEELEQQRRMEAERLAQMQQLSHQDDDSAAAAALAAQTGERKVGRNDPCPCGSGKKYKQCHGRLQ
Sequence of Sialic acid-binding Ig-like lectin 9 (Homo sapiens) (Q9Y336 whole entry): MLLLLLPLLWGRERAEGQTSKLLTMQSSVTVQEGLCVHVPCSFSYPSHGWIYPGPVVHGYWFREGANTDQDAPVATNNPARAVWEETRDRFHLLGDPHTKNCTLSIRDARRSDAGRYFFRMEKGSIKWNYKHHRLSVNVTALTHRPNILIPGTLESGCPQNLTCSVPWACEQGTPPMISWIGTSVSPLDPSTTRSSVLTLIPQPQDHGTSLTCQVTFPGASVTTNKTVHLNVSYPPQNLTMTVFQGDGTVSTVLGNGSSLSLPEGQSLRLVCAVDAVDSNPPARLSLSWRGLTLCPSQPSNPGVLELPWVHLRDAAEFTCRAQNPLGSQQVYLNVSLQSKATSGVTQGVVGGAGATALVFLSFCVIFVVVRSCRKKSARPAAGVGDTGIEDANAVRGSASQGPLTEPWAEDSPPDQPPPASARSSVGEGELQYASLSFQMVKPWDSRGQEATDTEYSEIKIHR

`O=C(COc1coc(CN2CCCCCC2)cc1=O)c1ccccc1`: the Percent Effect in [1] was -5.87%; in assay [2], -7.89%; in [3], -1.88%; in assay [4] it was -6.78%; in the assay with Trypanosoma cruzi, -3.6%; in [5], -1.18%. For the same molecule, the Percent Effect was 9.49% in [6]; -1.04% in the assay listed under Homo sapiens; 3.19% in assay [7]; 0% in [8]; 72.3% in assay [9].
For `COc1ccccc1C(=O)N1CCCC1Cn1cc(C)cn1` (stereo unspecified), the Percent Effect in [1] was -3.53%; in [2], 18.9%; in [3] it was -13.2%; in [4], -6.09%; in the assay with Trypanosoma cruzi it was -4.25%; in [5] it was -2.81%. The Percent Effect in assay [6] was 4.68%; in the assay listed under Homo sapiens, -3.42%; in assay [7], 11.3%; in [8], 18.5%; in assay [9] it was -4.38%.
As for `CCN1CC(C(=O)NC(C)(C)CNC(=O)OC(C)(C)C)CC1=O` (stereo unspecified), the Percent Effect in assay [1] is -5.66%; in [2] it was 8.11%; in assay [3] it was -1.21%; in assay [4], 20.7%; in the assay with Trypanosoma cruzi, -1.66%; in assay [5], 4.22%. Also, the Percent Effect is 7.47% in assay [6]; -16.6% in the assay filed under Homo sapiens; 4.3% in [7]; 8.64% in [8]; -4.86% in assay [9].
Turning to `Cn1ccc2c(C(=O)N3CCC(C(N)=O)CC3)cccc21`, the Percent Effect in assay [1] was 0.857%; in assay [2], 14.7%; in assay [3], 2.71%; in assay [4], -1.54%; with Trypanosoma cruzi, -4.13%; in [5], -9.68%. In addition, the Percent Effect in [6] was 13.1%; in the assay filed under Homo sapiens, 7.15%; in [7] it was 8.47%; in assay [8], 17.9%; in [9] it was -10.7%.
On to `CN(Cc1nnc(C2CC2)n1C)C1CCN(Cc2ccc(F)cc2)C1` (stereo unspecified), for which the Percent Effect in assay [1] is -0.349%; in assay [2], 18.9%; in [3], -8.58%; in assay [4], 2.26%; in the assay with Trypanosoma cruzi, 0.283%; in [5], -8.02%. In addition, the Percent Effect was 13% in assay [6]; 5.85% in the assay filed under Homo sapiens; -1.48% in assay [7]; 18.5% in [8]; -10.5% in assay [9].
In the case of `O=C(Cn1cc(I)cn1)Nc1cccnc1`, the Percent Effect is -7.8% in [1]; 0% in [2]; 2.58% in [3]; 6.82% in assay [4]; 1.85% in the assay with Trypanosoma cruzi; -10.7% in assay [5]. Further, the Percent Effect in [6] was 16.4%; in the assay listed under Homo sapiens, 4.4%; in [7], 3.19%; in assay [8], 7.79%; in [9], -7.88%.
For `Cc1ncc(CNC(=O)CCOc2ccccc2)c(C2CCCN2C)n1` (stereo unspecified), the Percent Effect in assay [1] is -0.839%; in [2], -1.35%; in assay [3], 18.7%; in assay [4], 7.48%; in the assay on Trypanosoma cruzi, -6.32%; in assay [5], 3.02%. Moreover, the Percent Effect in assay [6] was 6.08%; in the assay filed under Homo sapiens, 12.3%; in [7], 1.07%; in assay [8] it was 1.3%; in assay [9], -1.9%.
With `CN(Cc1ccco1)C(=O)C1CSCN1C(=O)c1cccnc1` (stereo unspecified), the Percent Effect is -3.86% in assay [1]; 0% in [2]; 0.482% in assay [3]; 1.7% in [4]; 0.467% in the assay on Trypanosoma cruzi; -3.96% in assay [5]. In addition, the Percent Effect was 4.65% in [6]; -7.95% in the assay listed under Homo sapiens; -0.493% in assay [7]; 1.24% in assay [8]; -0.736% in assay [9].
As for `Cn1nc(CNC(=O)NCc2ccc(Cl)cc2)c2c1CCOC2`, the Percent Effect in assay [1] was -4.99%; in [2], 5.2%; in assay [3], 6.43%; in assay [4], 7.81%; in the assay on Trypanosoma cruzi, 3.45%; in assay [5], -7.1%. The Percent Effect in assay [6] was -3.83%; in the assay listed under Homo sapiens, 20.2%; in [7], 0%; in assay [8] it was -3.85%; in [9], -5.33%.
As to `c1cnnc(N2CCCC2CNCc2cc[nH]n2)c1` (stereo unspecified), the Percent Effect in assay [1] is -2.52%; in [2], 0%; in assay [3], 4.85%; in assay [4] it was -5.55%; in the assay with Trypanosoma cruzi it was 4.89%; in assay [5] it was 3.45%. Also, the Percent Effect in assay [6] was -1.34%; in the assay filed under Homo sapiens it was -3.22%; in assay [7], 1.47%; in assay [8] it was 7.32%; in assay [9], -6.65%.
With `CN(C)CC1CN(Cc2cccc(C(=O)N(C)C)c2)CCO1` (stereo unspecified), the Percent Effect in assay [1] is -4.12%; in [2], 20.8%; in assay [3] it was -4.76%; in [4], -4.42%; in the assay with Trypanosoma cruzi it was -0.562%; in [5] it was 3.56%. Besides, the Percent Effect in assay [6] was 14.7%; in the assay listed under Homo sapiens it was 20.8%; in assay [7], 10.7%; in assay [8], 14.6%; in assay [9], -5.94%.

The values are drawn from ChEMBL document CHEMBL3988442, “University of Dundee, Small-Polar-MMV Screening Library” (2021).
